# Results from PubChem BioAssay.
# Experiment: MRP1 drug-resistance reversers in H69AR cells – cell-based, doxorubicin co-treatment, pilot screen (AID 601)
# Settings: H69AR cells, CellTiter-Glo, 72 h; compound alone cytotoxicity; at 10 µM
row,SMILES,viability [%]
1,Cc1cc(C)n(CCCNC(=O)c2ccc3c(c2)NC(=O)CS3)n1,89.7
2,CCOC(=O)/C=C1\SCC(=O)N1Cc1ccc(Br)cc1,97.3
3,CCOc1ccc2cc(C#N)c(SCC(=O)N3CCOCC3)nc2c1,74.6
4,CCN(CC)CCN1C(=O)C(O)=C(C(=O)c2ccco2)C1c1ccccn1 (centres undefined),97.7
5,O=C1CCC(=O)N1OCCCCOc1ccccc1,96.2
6,O=C(O)CCc1ccc(-c2ccc(F)cc2)n1CC(=O)O,98
7,CCN(CC)CCCN(Cc1cc2cc(OC)ccc2[nH]c1=O)C(=O)Nc1ccccc1,77.7
8,Cc1cccc(Cc2nnc(NC(=O)c3cccc(S(=O)(=O)N4CCOCC4)c3)s2)c1,79.2
9,CC(C)(CO)NC(=O)CCCOc1ccc(Cl)cc1Cl,98.1
10,O=C(c1ccc(-c2ccccc2)cc1)N1CCN(c2ncccn2)CC1,103
11,Fc1ccc(-c2csc3nnc(SCc4cccnc4)n23)cc1,82.9
12,CN(C)CCCN1C(=O)C(=O)/C(=C(/O)c2ccncc2)C1c1cccc(Br)c1 (centres undefined),94.5
13,CCN(CC)c1ccc(-c2c(C#N)c(N)nc(OC)c2C#N)cc1,79.4
14,Cc1cc(NC(=O)CSc2nc3ccccc3n2CC(=O)N2CCCCC2)no1,86.2
15,CCOC(=O)C1CCN(C(c2cc3cc(C)cc(C)c3[nH]c2=O)c2nnnn2C2CCCCC2)CC1 (centres undefined),62.8
16,O=c1[nH]cnc2c1nc(SCc1ccccc1)n2C1OC(CO)C(O)C1O (centres undefined),101
17,COc1ccc(-c2noc(CCCC(=O)O)n2)cc1,95
18,Cc1nc(SCC(=O)N2CCC(C(N)=O)CC2)n[nH]1,95.5
19,COC(=O)c1ccc(NC(=O)Cn2nnc3ccccc32)cc1,108
